Unmarked numbers belong to inactive results. No rule for the calls is given here.
Target: Pantothenate synthetase (Mycobacterium tuberculosis (strain ATCC 25618 / H37Rv)) (UniProt P9WIL5)
Assay: Coupled enzyme confirmation of inhibitors against recombinant Mtb PanC (AID 375);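 also: 0% = full reaction with vehicle and 100% = no enzyme background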
Conditions: coupled enzyme assay; at 10 µM, active compounds read high

Sequence of Pantothenate synthetase (Mycobacterium tuberculosis (strain ATCC 25618 / H37Rv)) (P9WIL5 whole entry, looked up): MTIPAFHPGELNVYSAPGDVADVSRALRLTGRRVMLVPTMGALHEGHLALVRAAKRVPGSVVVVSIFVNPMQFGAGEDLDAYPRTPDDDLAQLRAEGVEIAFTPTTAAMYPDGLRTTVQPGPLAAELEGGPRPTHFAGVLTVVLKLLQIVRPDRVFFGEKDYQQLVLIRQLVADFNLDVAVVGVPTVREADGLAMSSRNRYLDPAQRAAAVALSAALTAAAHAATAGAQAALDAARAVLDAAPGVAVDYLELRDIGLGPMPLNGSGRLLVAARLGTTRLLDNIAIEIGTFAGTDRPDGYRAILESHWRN

Row | SMILES | inhibition [%]
1 | CCN1C(=O)c2ccccc2S(=O)c2ccc(C(=O)NC3CC3)cc21 (centres undefined) | 6
2 | COC(=O)Nc1ccccc1C(=O)N1CCCCC1 | 0
3 | COc1ccccc1NC(=O)c1ccc(COc2ccccc2OC)o1 | 0
4 | Cc1cc(Nc2ccc(C(=O)O)cc2)n2nc(C)nc2n1 | 7
5 | CCOC(=O)c1sc(NC(=O)CSc2ncn(-c3ccccc3)n2)nc1C | 3
6 | CC(C)Cn1c2c(c(O)c(C(=O)Nc3ncccc3O)c1=O)CCCC2 | 0
7 | N#Cc1ccc(COC(=O)Cn2nnc(-c3ccccc3)n2)cc1 | 0
8 | OCCNC1=NCCN1 | 1
9 | C/C=C/COC(=O)c1[nH]c2c(c1C)C(=O)CC(c1ccco1)C2 (centres undefined) | 6
10 | COc1ccccc1C(=O)NC(C)C(c1cccs1)N1CCN(C)CC1 (centres undefined) | 3
11 | O=C(O)c1ccccc1C(=O)Nc1ccccc1 | 0
12 | COCCCN1C(=O)C(=O)/C(=C(/O)c2ccc(OC)cc2)C1c1ccc(O)c(OC)c1 (centres undefined) | 0
13 | CCCCC(=O)NCCc1cc2ccc(OC)cc2[nH]c1=O | 0
14 | CC1(C)CC(=O)N(CC(=O)NCc2ccccc2)c2ccccc2S1(=O)=O | 0
15 | CCC(C)(C)n1nnnc1C(c1ccncc1)N1CCN(c2cccc(OC)c2)CC1 (centres undefined) | 0
16 | CSc1nc(C)cc(Oc2ccc(=O)n(C)n2)n1 | 0
17 | COC(=O)c1ccccc1NC(=O)Nc1cc(C)cc(C)n1 | 2
18 | COc1ccc2c(CC(=O)Nc3ccc(OC)c(NS(=O)(=O)c4ccc(F)cc4)c3)coc2c1 | 1
19 | Cc1ccccc1-n1c(=O)cc(N2CCN(C(=O)c3ccco3)CC2)[nH]c1=O | 0
20 | CCOC(=O)Cc1csc(NC(=O)CSc2nnc(C)n2C)n1 | 0
21 | CCCSC1=C(C#N)C(c2ccccc2OCC)CC(=O)N1 (centres undefined) | 7
22 | CCCCCSc1nc2c(cnn2-c2ccccc2)c(=O)[nH]1 | 11
23 | N[C@@H](Cc1cc(I)c(Oc2ccc(O)c(I)c2)c(I)c1)C(=O)O | 0
24 | CCOC(=O)/C=C1\SCC(=O)N1Cc1ccc(Br)cc1 | 0

— PubChem BioAssay
